The target in assay [1] is Voltage-gated inwardly rectifying potassium channel KCNH2 (Homo sapiens) (UniProt Q12809). Briefly: qHTS Assay for Small Molecule Inhibitors of the Human hERG Channel Activity (AID 588834).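 Note: lower thallium flux fluorescence means stronger hERG block; nearly all actives have a fitted effect of over 50% in size.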 Note: potency is the fitted concentration of half-maximal effect. The gist of the method:
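Concentration-response qHTS measuring drop in thallium-sensitive dye signal. U2OS cells carrying BacMam hERG; compound exposure ~10 min, then stimulation buffer and 2 min read at 1 sec intervals.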
Background: qHTS replaces the single test concentration by a dilution series.

Assay [2] addresses Luciferin 4-monooxygenase (Photinus pyralis) (UniProt P08659). Briefly: Biochemical firefly luciferase enzyme assay for NPC (AID 624030).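 Note: purified P. pyralis luciferase at 10 nM with luciferin and ATP substrate; series mostly up to about 59 µM; 0% = DMSO and -100% = full luciferase inhibition by PTC124 control; nearly all actives have a fitted effect of over 70% in size.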 The gist of the method: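 Purified P. pyralis luciferase at 10 nM in 50 mM Tris Acetate (final), luminescence read within 5 minutes of enzyme addition to compounds. Activity normalised to PTC124 versus DMSO; concentration-response curves classed by r2, magnitude and activity.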

Assay [3] can be described thus: S16 Schwann cell PMP22 intronic element firefly luciferase assay (AID 624032). Note: nearly all actives have a fitted effect of over 30% in size. Note: potency is the fitted concentration of half-maximal effect. Summed up:
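Rat S16 Schwann cells stably carrying firefly luciferase driven by a PMP22 intronic element, in 10% FBS, treated 24 h at 37 C. ONE-Glo luminescence normalized to PTC124 control and DMSO (0%); curves classed by r2, magnitude and activity.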

Assay [4] in a line: qHTS assay for small molecule antagonists of peroxisome proliferator-activated receptor delta signaling (AID 588535; active = well fitted inhibition curve with a large enough effect in the signal ratio, with a control signal flat, not every such curve was filed as active; the % refers to the signal ratio;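 for max response: cells co-treated with a PPAR-delta agonist as stimulator during compound exposure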). As to conditions: HEK293T PPARd-UAS-bla, beta-lactamase FRET ratio, 18 h; 460 nm channel. Summed up: (§1)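 Cells were seeded at 4000 per well in assay medium containing 2% charcoal/dextran FBS and held 5 hrs at 37 C. Compounds were then added for 18 hrs. CCF4 substrate was applied for 2 hrs at room temperature before fluorescence reading.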

The target in assay [5] is Peroxisome proliferator-activated receptor delta (Homo sapiens) (UniProt Q03181). The assay is described as above. Summed up:
as §1

Assay [6] has as its target Peroxisome proliferator-activated receptor gamma (Homo sapiens) (UniProt P37231). Briefly: qHTS assay for small molecule agonists of peroxisome proliferator-activated receptor gamma signaling (AID 588536; active = well fitted curve in the direction sought with a large enough effect in the signal ratio, with a control signal flat, not every such curve was filed as active; the % refers to the signal ratio;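 note: 0% = DMSO basal wells and 100% = rosiglitazone at 2 µM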). The gist of the method:
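Test agents, titrated, stimulated HEK293 UAS-bla cells overnight (16 h, 37 C). Substrate CCF4 was then added for two hours at room temperature before fluorescence reading.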

For assay [7] the target is unchanged. Briefly: qHTS assay for small molecule antagonists of peroxisome proliferator-activated receptor gamma signaling (AID 588537; active = well fitted inhibition curve with a large enough effect in the signal ratio, with a control signal flat, not every such curve was filed as active; the % refers to the signal ratio;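 note: reporter cells co-stimulated with 50 nM rosiglitazone agonist during compound treatment; % of control where 0% means no effect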). Summed up:
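Step one: plate 3000 HEK293 UAS-bla cells per well in medium with 1% stripped serum and hold 6-6.5 h at 37 C. Step two: add compound and 50 nM agonist for 16 h. Step three: CCF4 loading, fluorescence read.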

In assay [8] the target is Vitamin D3 receptor (Homo sapiens) (UniProt P11473). Briefly: qHTS assay for small molecule antagonists of vitamin D receptor signaling (AID 588541; calls by dose curve;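 note: receptor activated by calcitriol during compound treatment; series mostly up to about 77 µM; % is set by controls: 0 for no effect and ±100 for the full control effect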). Summed up: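 VDR-UAS-bla HEK293T cells in 2% charcoal-stripped FBS were stimulated with 1-alpha,25-dihydroxyvitamin D3 (3 nM final) plus compound for 16 h at 37 C. The beta-lactamase CCF4 readout was normalized to 50 nM agonist and DMSO, and Hill fits gave IC50.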
Vitamin D3 receptor (Homo sapiens), sequence (P11473 whole entry, looked up): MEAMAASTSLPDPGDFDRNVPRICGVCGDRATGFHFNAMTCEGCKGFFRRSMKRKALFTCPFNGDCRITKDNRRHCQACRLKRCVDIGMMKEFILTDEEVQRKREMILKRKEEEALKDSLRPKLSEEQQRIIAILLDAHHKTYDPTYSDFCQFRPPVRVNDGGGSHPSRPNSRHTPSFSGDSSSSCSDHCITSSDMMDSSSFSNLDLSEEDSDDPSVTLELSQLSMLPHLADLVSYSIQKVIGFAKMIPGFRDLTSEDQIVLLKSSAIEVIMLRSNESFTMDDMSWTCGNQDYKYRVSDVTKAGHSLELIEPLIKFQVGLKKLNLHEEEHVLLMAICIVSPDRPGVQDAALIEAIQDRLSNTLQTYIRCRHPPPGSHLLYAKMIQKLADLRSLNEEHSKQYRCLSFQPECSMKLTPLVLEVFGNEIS

A short description of assay [9]: qHTS assay for small molecule agonists of retinoid X receptor alpha signaling (AID 588544; calls by dose curve). As to conditions: HEK293T RXRa-UAS-bla, beta-lactamase reporter, 18 h; 530 nm emission.
Assay [10] concerns the target Retinoic acid receptor RXR-alpha (Homo sapiens) (UniProt P19793). Described as above.
Assay [11] can be described thus: qHTS assay for small molecule antagonists of retinoid X receptor alpha signaling (AID 588546; active = well fitted inhibition curve with a large enough effect in the signal ratio, with a control signal flat, not every such curve was filed as active; the % refers to the signal ratio;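 note: cells stimulated with 9-cis-retinoic acid as agonist; % is set by controls: 0 for no effect and ±100 for the full control effect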). The note with it: HEK293T RXRa-UAS-bla, beta-lactamase ratio, antagonist mode; measured here: W530 green channel, cytotoxicity proxy. Summed up:
(§2)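 Beta-lactamase reporter inhibition, read as CCF4 fluorescence ratio (ex 405, em 460/530 nm) after 2 h at RT. HEK293T UAS-bla cells, 2500/well, were stimulated with 9-cis-RA at 500 or 100 nM final alongside test compound for 18 h at 37 C.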

In assay [12] the target is Retinoic acid receptor RXR-alpha (Homo sapiens) (UniProt P19793). Described as above. The note with it: HEK293T RXRa-UAS-bla, beta-lactamase ratio, antagonist mode. The gist of the method:
as §2

Assay [13] can be described thus: S16 Schwann cell viability assay (CellTiter-Glo assay) (AID 624031).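 Note: native untransfected S16 rat Schwann cells; cellular ATP luminescence as a viability measure; series mostly up to about 58 µM; plate controls were DMSO-treated cells for no effect and cell-free wells for full effect; nearly all actives have a fitted effect of over 70% in size.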 Summed up: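 Concentration-effect curves come from CellTiter-Glo luminescence of S16 rat Schwann cells after 24 h compound exposure. Each reading was normalized to DMSO wells (0%) and wells without cells, and curves were ranked by r2 and response magnitude.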
(In general: Cellular ATP, detected with luciferase, serves as a proxy for viable cell number.)

A short description of assay [14]: S16 Schwann cell PMP22 intronic element beta-lactamase assay (AID 624044; calls by dose curve;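 note: 0% = DMSO and -100% = potassium clavulanate positive control; nearly all actives have a fitted effect of over 15% in size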). Summed up: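 Rat S16 Schwann cells with beta-Lac driven by a PMP22 intronic element, compound-treated 24 h at 37 °C. LiveBLAzer FRET B/G read: 460 nm normalized to potassium clavulanate vs DMSO; 535 nm FRET as viability; concentration-effect curves classified.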
Assay [15] has as its target Glutaminase kidney isoform, mitochondrial (Homo sapiens) (UniProt O94925). Briefly: qHTS for Inhibitors of Glutaminase (GLS): LOPAC Validation (AID 624146).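 Note: glutamate product detected by oxidase and peroxidase coupled Amplex red fluorescence gain; series mostly up to about 46 µM; % is set by controls: 0 for no effect and ±100 for the full control effect; nearly all actives have a fitted effect of over 60% in size.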 The gist of the method: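 hKGA; 45 mM KH2PO4 pH 8.2 + 0.02% Tween-20; cpd via pin tool; 1 mM Gln soln; GluOx/HRP/Amplex Red; RT 30 min; fluor. t0 & final.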
The nature of assay [16]: qHTS of Trypanosoma Brucei Inhibitors: LOPAC Validation (AID 624147). Note: 0% is about no effect. Summed up:
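Assay buffer: 50 mM TEA pH 7.2, 100 mM KCl, 10 mM MgCl2, 0.05% BSA, 0.01% Tween-20. Pyruvate kinase from T. brucei plus substrate met compound, then ADP (130 uM final). Luminescence was read post 45 min RT.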

Assay [17] deals with Glucagon-like peptide 1 receptor (Homo sapiens) (UniProt P43220). Briefly: qHTS of GLP-1 Receptor Agonists: LOPAC Validation (AID 624148).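 Note: 0% is about no effect; higher luminescence signal means agonism.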 The gist of the method: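 HEK293 cells stably co-expressing GLP-1R and a cAMP-responsive luciferase reporter, plated 12 hours before compound, then incubated 4-6 hr at 37 deg C. Luminescence read 12 min after detection reagent.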
Glucagon-like peptide 1 receptor (Homo sapiens), sequence (P43220 whole entry, looked up): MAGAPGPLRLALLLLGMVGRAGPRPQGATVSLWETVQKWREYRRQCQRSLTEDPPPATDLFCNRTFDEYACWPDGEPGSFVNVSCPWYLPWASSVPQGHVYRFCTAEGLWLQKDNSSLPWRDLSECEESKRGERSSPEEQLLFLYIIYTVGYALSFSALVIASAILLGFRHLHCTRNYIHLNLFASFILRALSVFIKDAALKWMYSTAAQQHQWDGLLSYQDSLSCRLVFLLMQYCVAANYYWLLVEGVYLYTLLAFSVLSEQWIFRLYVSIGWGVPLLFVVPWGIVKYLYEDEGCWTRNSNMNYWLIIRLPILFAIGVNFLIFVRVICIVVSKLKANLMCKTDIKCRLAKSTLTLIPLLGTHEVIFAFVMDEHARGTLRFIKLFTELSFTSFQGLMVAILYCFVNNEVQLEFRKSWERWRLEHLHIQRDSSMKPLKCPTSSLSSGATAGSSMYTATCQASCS
Assay [18] can be described thus: qHTS of Nrf2 Activators: LOPAC Validation (AID 624149). Note: 0% is about no effect. Summed up: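 ARE reporter activation measured in AREc32 firefly luciferase cells after 24 hr compound exposure; Steady-Glo luminescence.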
The nature of assay [19]: HTS Assay for Allosteric Antagonists of the Human D2 Dopamine Receptor: Hit Validation in HTRF (AID 624455).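 Note: stable D1 dopamine receptor cell line scored for blocking the D1 response; % is set by controls: 0 for no effect and ±100 for the full control effect.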 The gist of the method:
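Signal from an HTRF read-out in D1-expressing stable cells gave hit activity as inhibition of the D1 response.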
On the technique in general: In TR-FRET formats the signal depends on donor and acceptor labels being close together.

Values joined by “and” are separate entries in the source; they are usually repeats but may differ in a detail not shown here. Equal entries are not always repeated. Records with an inconclusive call do not appear. Active and inactive are the calls of the source. Unless noted, calls come from the whole dose curve; as a rule, active = well fitted curve in the direction sought with a large enough effect; inconclusive = small, poorly fitted or top-dose-only effect, or another doubt; inactive = no such curve, though single readings can be large; an effect the other way counts as inactive or inconclusive.

Peroxisome proliferator-activated receptor gamma (Homo sapiens), sequence (P37231 whole entry, looked up): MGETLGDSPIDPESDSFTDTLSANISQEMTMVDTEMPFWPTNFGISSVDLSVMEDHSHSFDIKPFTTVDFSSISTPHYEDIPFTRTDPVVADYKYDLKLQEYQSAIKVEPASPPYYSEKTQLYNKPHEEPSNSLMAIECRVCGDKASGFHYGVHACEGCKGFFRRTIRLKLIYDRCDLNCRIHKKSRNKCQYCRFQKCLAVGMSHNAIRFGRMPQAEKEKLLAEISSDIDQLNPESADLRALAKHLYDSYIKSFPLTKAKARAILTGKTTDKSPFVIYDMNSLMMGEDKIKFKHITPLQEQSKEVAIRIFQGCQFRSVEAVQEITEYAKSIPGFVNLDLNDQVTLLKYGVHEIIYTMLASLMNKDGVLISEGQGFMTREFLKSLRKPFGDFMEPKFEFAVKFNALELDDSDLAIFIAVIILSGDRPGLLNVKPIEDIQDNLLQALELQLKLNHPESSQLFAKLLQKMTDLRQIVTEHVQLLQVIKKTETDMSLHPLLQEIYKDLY
Voltage-gated inwardly rectifying potassium channel KCNH2 (Homo sapiens), sequence (Q12809 whole entry, looked up): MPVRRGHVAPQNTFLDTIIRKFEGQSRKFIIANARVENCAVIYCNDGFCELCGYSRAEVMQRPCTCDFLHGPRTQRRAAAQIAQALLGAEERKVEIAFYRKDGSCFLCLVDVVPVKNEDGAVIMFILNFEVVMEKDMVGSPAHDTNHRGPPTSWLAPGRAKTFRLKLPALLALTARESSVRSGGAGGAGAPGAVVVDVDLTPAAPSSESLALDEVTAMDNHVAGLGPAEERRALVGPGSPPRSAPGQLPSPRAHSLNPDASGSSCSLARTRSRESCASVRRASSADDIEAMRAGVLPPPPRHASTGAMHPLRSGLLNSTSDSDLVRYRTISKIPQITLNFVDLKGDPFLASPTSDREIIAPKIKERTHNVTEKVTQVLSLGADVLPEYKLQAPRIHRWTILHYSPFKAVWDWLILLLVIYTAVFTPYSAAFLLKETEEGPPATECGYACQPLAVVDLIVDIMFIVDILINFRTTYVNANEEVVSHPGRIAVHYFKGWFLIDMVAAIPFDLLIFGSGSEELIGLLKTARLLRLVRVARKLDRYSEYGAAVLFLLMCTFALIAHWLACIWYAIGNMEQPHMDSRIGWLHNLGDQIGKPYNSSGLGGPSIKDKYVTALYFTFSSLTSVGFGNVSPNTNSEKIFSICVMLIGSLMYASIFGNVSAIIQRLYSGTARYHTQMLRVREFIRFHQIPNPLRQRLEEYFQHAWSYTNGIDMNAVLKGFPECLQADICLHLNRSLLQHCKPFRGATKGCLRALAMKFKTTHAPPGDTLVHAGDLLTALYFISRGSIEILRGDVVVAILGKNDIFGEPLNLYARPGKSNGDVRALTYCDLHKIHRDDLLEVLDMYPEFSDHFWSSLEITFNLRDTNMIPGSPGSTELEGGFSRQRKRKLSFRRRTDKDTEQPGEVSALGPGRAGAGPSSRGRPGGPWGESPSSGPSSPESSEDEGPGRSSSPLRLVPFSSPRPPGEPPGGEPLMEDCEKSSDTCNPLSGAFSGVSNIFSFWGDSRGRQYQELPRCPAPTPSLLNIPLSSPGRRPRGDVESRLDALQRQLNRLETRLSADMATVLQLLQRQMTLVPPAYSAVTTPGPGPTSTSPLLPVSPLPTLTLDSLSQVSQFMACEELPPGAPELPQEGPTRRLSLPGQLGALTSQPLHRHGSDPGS
Peroxisome proliferator-activated receptor delta (Homo sapiens), sequence (Q03181 whole entry, looked up): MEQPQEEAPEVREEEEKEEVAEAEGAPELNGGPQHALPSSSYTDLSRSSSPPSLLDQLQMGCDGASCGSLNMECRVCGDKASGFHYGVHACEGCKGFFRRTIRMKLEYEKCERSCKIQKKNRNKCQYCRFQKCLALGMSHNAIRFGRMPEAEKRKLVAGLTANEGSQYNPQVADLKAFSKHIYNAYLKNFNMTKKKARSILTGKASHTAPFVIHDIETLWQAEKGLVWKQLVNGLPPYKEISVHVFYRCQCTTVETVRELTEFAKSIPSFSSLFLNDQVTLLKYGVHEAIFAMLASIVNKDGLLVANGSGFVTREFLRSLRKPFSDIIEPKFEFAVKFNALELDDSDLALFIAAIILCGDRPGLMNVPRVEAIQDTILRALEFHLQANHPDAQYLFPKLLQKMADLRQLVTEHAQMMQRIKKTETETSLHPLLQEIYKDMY
Retinoic acid receptor RXR-alpha (Homo sapiens), sequence (P19793 whole entry, looked up): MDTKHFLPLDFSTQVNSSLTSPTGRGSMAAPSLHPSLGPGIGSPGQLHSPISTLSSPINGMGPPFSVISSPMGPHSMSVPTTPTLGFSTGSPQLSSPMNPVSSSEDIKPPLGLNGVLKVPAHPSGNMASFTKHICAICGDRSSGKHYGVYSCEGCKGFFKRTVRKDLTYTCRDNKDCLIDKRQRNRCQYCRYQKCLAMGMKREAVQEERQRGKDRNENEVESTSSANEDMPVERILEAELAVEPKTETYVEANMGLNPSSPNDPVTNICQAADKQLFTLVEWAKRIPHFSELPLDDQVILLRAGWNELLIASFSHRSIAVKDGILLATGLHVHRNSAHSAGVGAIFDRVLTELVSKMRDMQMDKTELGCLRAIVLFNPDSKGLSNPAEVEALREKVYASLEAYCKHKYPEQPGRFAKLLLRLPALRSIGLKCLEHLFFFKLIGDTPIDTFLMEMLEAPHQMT
Luciferin 4-monooxygenase (Photinus pyralis), sequence (P08659 whole entry, looked up): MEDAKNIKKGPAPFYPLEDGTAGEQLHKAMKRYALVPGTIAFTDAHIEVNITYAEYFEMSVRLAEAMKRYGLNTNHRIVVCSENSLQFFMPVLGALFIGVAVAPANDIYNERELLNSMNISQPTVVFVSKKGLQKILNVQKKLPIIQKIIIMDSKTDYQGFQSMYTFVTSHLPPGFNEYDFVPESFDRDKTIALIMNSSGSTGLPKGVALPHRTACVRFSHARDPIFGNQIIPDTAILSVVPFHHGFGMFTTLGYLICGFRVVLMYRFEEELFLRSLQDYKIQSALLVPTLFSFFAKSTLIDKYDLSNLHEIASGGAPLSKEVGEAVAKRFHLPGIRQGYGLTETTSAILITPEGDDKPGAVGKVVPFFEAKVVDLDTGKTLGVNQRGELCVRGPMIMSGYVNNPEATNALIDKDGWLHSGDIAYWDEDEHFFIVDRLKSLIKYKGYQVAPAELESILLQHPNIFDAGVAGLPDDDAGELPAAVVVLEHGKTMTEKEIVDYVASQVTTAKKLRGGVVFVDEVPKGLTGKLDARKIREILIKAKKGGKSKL
Glutaminase kidney isoform, mitochondrial (Homo sapiens), sequence (O94925 whole entry, looked up, canonical isoform): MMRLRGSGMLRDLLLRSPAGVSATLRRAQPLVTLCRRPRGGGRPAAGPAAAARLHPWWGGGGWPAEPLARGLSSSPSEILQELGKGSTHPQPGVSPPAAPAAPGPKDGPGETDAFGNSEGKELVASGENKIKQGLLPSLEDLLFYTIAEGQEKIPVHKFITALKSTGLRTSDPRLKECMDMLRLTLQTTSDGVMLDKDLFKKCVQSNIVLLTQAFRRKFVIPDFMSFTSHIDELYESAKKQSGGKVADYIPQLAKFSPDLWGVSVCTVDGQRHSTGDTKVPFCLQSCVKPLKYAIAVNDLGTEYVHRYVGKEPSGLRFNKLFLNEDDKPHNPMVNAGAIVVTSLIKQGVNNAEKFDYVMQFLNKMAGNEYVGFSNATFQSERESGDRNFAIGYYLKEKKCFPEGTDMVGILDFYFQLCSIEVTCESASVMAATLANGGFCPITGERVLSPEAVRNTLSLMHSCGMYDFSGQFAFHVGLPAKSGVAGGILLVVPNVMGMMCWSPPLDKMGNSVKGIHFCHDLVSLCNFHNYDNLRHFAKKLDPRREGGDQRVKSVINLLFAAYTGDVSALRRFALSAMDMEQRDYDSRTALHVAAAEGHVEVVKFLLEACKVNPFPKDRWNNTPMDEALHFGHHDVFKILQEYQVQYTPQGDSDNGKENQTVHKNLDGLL

For the molecule `CN1CCC(Nc2ncc3ncnc(Nc4ccc(F)c(Cl)c4)c3n2)CC1`, the Potency was 12.6 µM (active) in assay [1] and 36.1 µM (active) in assay [3]. Moreover, in assay [2], the Potency result was “inactive”.
As for `CCCC(=O)c1cc(O)c(O)cc1O`, the max response is 14.6% in [4], 11.4% in [9], 4.85% in assay [11] and 15.9% (inactive) in assay [12]. Further, the molecule was called inactive in assay [5], in assay [6], in assay [7] and in assay [8]. The Potency entry in assay [10] and in [1] was “inactive” in each case.
Regarding `O=C(Oc1ccccc1)c1ccccc1O`, the outcome in assay [6] and in assay [7] was inactive. Further, the max response in assay [11] is 8.83% and -6.1%; in assay [12] it was 0.088% (inactive) and -1.29% (inactive). Also, in assay [2], the Potency entry is “inactive”.
`O=[N+]([O-])c1ccc(O)c2ncccc12`: the Potency entry in assay [1], in [2] and in assay [3] was “inactive” in each case.
For `CN1C(=O)c2ccccc2C1=O`, the values for the max response in [4] and in assay [9] were -32.8% and -17.2%, respectively. Further, the molecule was classed as inactive in assay [5], in assay [6], in assay [7] and in assay [8]. Moreover, the Potency entry in [10] and in assay [2] was “inactive” in each case.
In the case of `O=C(NO)c1ccccc1`, the molecule was called inactive in [8]. Besides, the max response is -10.6% in assay [11] and -9.23% (inactive) in assay [12]. Moreover, the Potency result in assay [1] and in assay [2] was “inactive” in each case.
Consider `Nc1ncnc2nc[nH]c12`, for which the Potency result in [1], in assay [2], in [13], in [3] and in assay [14] was “inactive” throughout.
In the case of `COc1cccc2c1[C@@H]1CN(CCCCn3c(=O)[nH]c4c(sc5ncc(-c6ccccc6)nc54)c3=O)C[C@@H]1CO2`, in assay [1], the Potency is 5.01 µM (active). Moreover, the Potency entry in [2] and in assay [15] was “inactive” in each case. Further, the molecule was classed as inactive in [16], in [17], in assay [18] and in [19].
Regarding `CCCCC(CC)COC(=O)c1ccccc1C(=O)O` (centres undefined), the max response in assay [4] was -31.8%; in assay [9], 0.375% and 2.79%; in assay [11] it was -0.199% and -12.8%; in [12] it was -7.29% (inactive) and -5.81% (inactive). In addition, the outcome in assay [5] and in assay [8] was inactive. Besides, the Potency entry in [10] and in assay [1] was “inactive” in each case.
For `Cc1ncc(CO)c(CO)c1O`, the max response in assay [4] is 15.2%; in assay [9] it was -11.9%; in [11], -0.0047%; in assay [12], 7.42% (inactive). The result in [5], in [6], in [7] and in [8] was inactive. Moreover, the Potency result in [10] and in assay [2] was “inactive” in each case.

Source of the values: PubChem BioAssay (NCATS).
